Laboratory results taken from PubChem BioAssay.
Measured potencies and affinities stand elsewhere. Results filed as inconclusive are left out. Calls of active or inactive are those of the source. No rule for the calls is given here.

Assay: non-specific cell cytotoxicity, dose response, cytotoxicity control for PAX8 inhibitor project, plate reader, dry powder samples (AID 743021)
Settings: cell line, non-specific cytotoxicity counter-screen; series mostly up to 35 µM
With C[C@@H]1CN([C@@H](C)CO)C(=O)Cc2cc(N(C)C)ccc2O[C@H]1CN(C)Cc1ccc(Oc2ccccc2)cc1 the outcome was “inactive”.
For C[C@H](CO)N1C[C@H](C)[C@H](CN(C)Cc2ccc3c(c2)OCO3)Oc2ccc(NC(=O)Nc3cccc4ccccc34)cc2C1=O, the outcome was “inactive”.
With COc1ccccc1C#Cc1ccc2c(c1)O[C@H](CN(C)Cc1cccnc1)[C@H](C)CN([C@H](C)CO)S2(=O)=O the outcome was “inactive”.
For C[C@@H]1CCCCO[C@H](CN(C)Cc2ccc(C(F)(F)F)cc2)[C@H](C)CN([C@H](C)CO)C(=O)c2cc(NS(=O)(=O)c3ccc(F)cc3)ccc2O1, the outcome was “inactive”.
With CN1c2ccc(-c3ccc(C#N)cc3)cc2[C@@H]2[C@@H](CCN2C(=O)NC2CCCCC2)[C@@H]1CO the outcome was “inactive”.
For Cc1ccc(S(=O)(=O)Nc2ccc3c(c2)C(=O)N([C@@H](C)CO)C[C@H](C)[C@H](CN(C)Cc2ccc(C(F)(F)F)cc2)OCCCC[C@@H](C)O3)cc1, the outcome was “inactive”.
For Cc1ccc(S(=O)(=O)N(C)C[C@H]2Oc3ccc(NC(=O)Nc4ccc(C(F)(F)F)cc4)cc3CC(=O)N([C@@H](C)CO)C[C@H]2C)cc1, the outcome was “inactive”.
In the case of CCCN(C)C[C@H]1OCCCC[C@@H](C)Oc2ccc(NC(=O)c3ccccc3)cc2C(=O)N([C@H](C)CO)C[C@H]1C, the outcome is reported as “inactive”.
With C[C@@H]1CCCCO[C@H](CN(C)Cc2ccc(Cl)c(Cl)c2)[C@@H](C)CN([C@@H](C)CO)C(=O)c2cc(NS(=O)(=O)c3ccc(Cl)cc3)ccc2O1 the outcome was “inactive”.
With C[C@@H]1CN([C@H](C)CO)C(=O)c2c(c3ccccc3n2C)-c2ccccc2CO[C@H]1CN(C)C(=O)Nc1cccc(C(F)(F)F)c1 the outcome was “inactive”.
For C[C@@H]1CCCCO[C@H](CN(C)Cc2ccc(Cl)c(Cl)c2)[C@H](C)CN([C@@H](C)CO)C(=O)c2cc(NC(=O)Nc3ccc(F)cc3)ccc2O1, the outcome was “inactive”.
For C[C@H](CO)N1C[C@H](C)[C@H](CN(C)Cc2ccc(Cl)c(Cl)c2)Oc2c(NS(=O)(=O)c3ccc(Cl)cc3)cccc2C1=O, the outcome was “inactive”.
In the case of Cc1ccc(S(=O)(=O)Nc2ccc3c(c2)C(=O)N([C@H](C)CO)C[C@@H](C)[C@H](CN(C)S(=O)(=O)c2ccc(Cl)cc2)OCCCC[C@H](C)O3)cc1, the outcome is reported as “inactive”.
In the case of C[C@@H]1CN([C@H](C)CO)C(=O)c2cc(NC(=O)Nc3ccc(C(F)(F)F)cc3)ccc2O[C@@H](C)CCCCO[C@H]1CN(C)C(=O)Nc1ccc(F)cc1, the outcome is reported as “inactive”.
In the case of Cc1ccc(S(=O)(=O)Nc2ccc3c(c2)C(=O)N([C@@H](C)CO)C[C@H](C)[C@@H](CN(C)C(=O)Nc2ccc(C(F)(F)F)cc2)OCCCC[C@H](C)O3)cc1, the outcome is reported as “inactive”.
With Cc1cccc(-c2ccc([C@H]3[C@H](CO)N4CCCCN(S(=O)(=O)c5ccccc5C)C[C@@H]34)cc2)c1 the outcome was “inactive”.
In the case of C[C@@H]1CN([C@H](C)CO)C(=O)c2cc(NC(=O)Nc3ccc(F)cc3)ccc2O[C@@H](C)CCCCO[C@H]1CN(C)Cc1ccc(Cl)c(Cl)c1, the outcome is reported as “inactive”.
With O=C(Nc1cccc(F)c1)N1CCCCN2[C@@H](CO)[C@@H](c3ccc(-c4ccncc4)cc3)[C@@H]2C1 the outcome was “inactive”.
In the case of C[C@@H]1CCCCO[C@H](CN(C)C)[C@H](C)CN([C@H](C)CO)C(=O)c2cc(NC(=O)Nc3cccc4ccccc34)ccc2O1, the outcome is reported as “inactive”.
For C[C@@H]1CN([C@@H](C)CO)C(=O)c2cc(NC(=O)c3ccccc3)ccc2O[C@@H](C)CCCCO[C@H]1CN(C)Cc1ccc(C(F)(F)F)cc1, the outcome was “inactive”.
For C[C@@H]1CCCCO[C@H](CN(C)Cc2ccc(C(F)(F)F)cc2)[C@@H](C)CN([C@@H](C)CO)C(=O)c2cc(NS(=O)(=O)c3ccccc3)ccc2O1, the outcome was “inactive”.
In the case of O=C(Nc1ccc(C(F)(F)F)cc1)N1C[C@@H]2N[C@H](C1)C2c1ccc(-c2ccccc2)cc1 (stereo partly specified), the outcome is reported as “inactive”.
With O=C(C[C@@H]1CC[C@H]2[C@@H](COC[C@@H](O)CN2Cc2cccc(C(F)(F)F)c2)O1)NCc1ccc(F)cc1 the outcome was “inactive”.
With C[C@@H]1CN([C@H](C)CO)C(=O)c2cc(NC(=O)Nc3ccc(F)cc3)ccc2O[C@@H](C)CCCCO[C@H]1CN(C)C(=O)Nc1ccc(F)cc1 the outcome was “inactive”.
For O=S(=O)(c1ccc(F)cc1)N1C[C@H]2[C@@H](c3ccccc31)[C@H](CO)N2Cc1ccccc1Cl, the outcome was “inactive”.
For C[C@@H]1CN([C@@H](C)CO)S(=O)(=O)c2ccc(C#C[C@@H](C)O)cc2O[C@@H]1CN(C)Cc1ccc(-c2ccccc2)cc1, the outcome was “inactive”.
